The values that follow come from PubChem BioAssay (NCATS).

Each structure is given as a SMILES string. Where “and” joins values, the source holds several entries; their conditions need not be identical. Identical values can stand only once. Results filed as inconclusive are left out. More than one record can exist for a structure, and the calls need not agree. Unmarked numbers belong to inactive results. Calls of active or inactive are those of the source. The call rests on the fitted dose curve; in most records, active means well fitted curve in the direction sought with a large enough effect; inconclusive means small, poorly fitted or top-dose-only effect, or another doubt; inactive means no such curve, though single readings can be large; an effect the other way counts as inactive or inconclusive.

The test system of assay [1] is CRL-7250. The experiment in a line: Cytotoxic Profiling of Annotated Libraries Using Quantitative High-Throughput Screening (AID 1296008). Further: nearly all actives have a fitted effect of over 60% in size. Further: potency means the concentration at half of the fitted maximal effect. On max response: on the % scale 0 is the no-effect control and ±100 the full control effect. The conditions noted are these: Five cell lines viability, CellTiter-Glo ATP luminescence, 48-72 h; max response: hits give low values. In a few lines:
(§1)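 Cells exposed to compounds for 48 or 72 hr at 37 degrees Celsius. Viability read as ATP-coupled luminescence with CellTiter-Glo after 10 min at room temperature.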
For orientation: In ATP-based viability assays light output follows the ATP content of the culture.

Assay [2] relates to HEK293. The assay is described as above. The conditions noted are these: Five cell lines viability, CellTiter-Glo ATP luminescence, 48-72 h; max response: hits give low values. In a few lines:
as §1

In assay [3] the test system is HaCat. Described as above. The conditions noted are these: Five cell lines viability, CellTiter-Glo ATP luminescence, 48-72 h; max response: hits give low values. In a few lines:
as §1

Assay [4] deals with KB-3-1. The description is as above. The conditions noted are these: Five cell lines viability, CellTiter-Glo ATP luminescence, 48-72 h; max response: hits give low values. In a few lines:
as §1

Assay [5] relates to NIH3T3. Described as above. The conditions noted are these: Five cell lines viability, CellTiter-Glo ATP luminescence, 48-72 h; max response: hits give low values. In a few lines:
as §1

Assay [6] concerns MCC-13. The experiment in a line: qHTS assay to identify novel small-molecules to repurpose for Merkel cell carcinoma treatment (AID 1296009). Further: nearly all actives have a fitted effect of over 60% in size. Further: potency means the concentration at half of the fitted maximal effect. The conditions noted are these: MCC and control cell lines, CellTiter-Glo viability, 72 h; series mostly up to 46 µM. In a few lines:
(§2)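 Dose-response viability screen; 72 hr exposure at 37 degree celsius; CellTiter-Glo added, 10 min room temperature, luminescence read; RLUs scaled between no-cell and DMSO wells.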

The test system of assay [7] is MCC-26. Described as above. The conditions noted are these: MCC and control cell lines, CellTiter-Glo viability, 72 h; series mostly up to 46 µM. In a few lines:
as §2

In assay [8] the test system is MKL-1. The assay is described as above. The conditions noted are these: MCC and control cell lines, CellTiter-Glo viability, 72 h; series mostly up to 46 µM. In a few lines:
as §2

In assay [9] the test system is MKL-2. Described as above. The conditions noted are these: MCC and control cell lines, CellTiter-Glo viability, 72 h; series mostly up to 46 µM. In a few lines: as §2
Assay [10] relates to UISO. The description is as above. The conditions noted are these: MCC and control cell lines, CellTiter-Glo viability, 72 h; series mostly up to 46 µM. In a few lines: as §2
Assay [11] relates to HEK293T. Described as above. The conditions noted are these: MCC and control cell lines, CellTiter-Glo viability, 72 h; at 44.8 µM (top of the series). In a few lines: as §2
Assay [12] relates to WaGa. The description is as above. The conditions noted are these: MCC and control cell lines, CellTiter-Glo viability, 72 h; series mostly up to 46 µM. In a few lines:
as §2

The test system of assay [13] is CASKI. Briefly: Primary qHTS to identify gynecologic anti-cancer compounds using libraries of approved drugs and bioactive compounds (AID 1345084). Further: nearly all actives have a fitted effect of over 55% in size. Further: potency means the concentration at half of the fitted maximal effect. The conditions noted are these: Gynecologic cancer cell panel viability, ATPlite luminescence, 48 h; series mostly up to 57.5 µM. In a few lines:
(§3)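 Cells, 1,000 per well, were allowed to settle for 16 h at 37 C before compound addition. Five concentrations were tested for 48 h, and viability was read by ATPlite luminescence after 15 min at room temperature.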
In general terms: qHTS replaces the single test concentration by a dilution series.

For assay [14], the system named is C33A. The assay is described as above. The conditions noted are these: Gynecologic cancer cell panel viability, ATPlite luminescence, 48 h; series mostly up to 57.5 µM. In a few lines: as §3
Assay [15] deals with CAOV3. Described as above. The conditions noted are these: Gynecologic cancer cell panel viability, ATPlite luminescence, 48 h; series mostly up to 57.5 µM. In a few lines: as §3
Assay [16] relates to TAB113. The experiment in a line: qHTS profiling for inhibitors of Plasmodium falciparum proliferation (AID 504749).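 Further: 0% = DMSO vehicle and full inhibition = artemisinin control; nearly all actives have a fitted effect of over 60% in size.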 The conditions noted are these: P. falciparum in erythrocytes, SYBR Green DNA, 72 h; series mostly up to 28.7 µM. In a few lines:
(§4)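 Each compound contacts P. falciparum-infected red blood cells for 72 h at 37 C; lysis buffer (Tris, EDTA, saponin, Triton X, SYBR Green I) is added and fluorescence measured next morning; values normalized to controls.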

For assay [17], the system named is TAB165. The assay is described as above. The conditions noted are these: P. falciparum in erythrocytes, SYBR Green DNA, 72 h; series mostly up to 28.7 µM. In a few lines:
as §4

Assay [18] relates to W2. Described as above. The conditions noted are these: P. falciparum in erythrocytes, SYBR Green DNA, 72 h; series mostly up to 28.7 µM. In a few lines:
as §4

For assay [19], the system named is NIH3T3. The experiment in a line: qHTS assay to identify novel small-molecules to repurpose for Merkel cell carcinoma treatment (AID 1296009). Further: nearly all actives have a fitted effect of over 60% in size. Further: potency means the concentration at half of the fitted maximal effect. The conditions noted are these: MCC and control cell lines, CellTiter-Glo viability, 72 h; at 44.8 µM (top of the series) unless noted. In a few lines: as §2

On to `Cc1[nH]c(C=C2C(=O)Nc3ccc(S(=O)(=O)Cc4c(Cl)cccc4Cl)cc32)c(C)c1C(=O)N1CCC[C@H]1CN1CCCC1`, for which the max response was 1.44% in assay [1], -4.31% in assay [3], 1.95% in [4] and -20.1% in [5]. For the same compound, the Potency in [2] is 23.5 µM (active); in [8], 18.7 µM (active); in assay [9], 3.72 µM (active). Besides, the Potency entry in [6], in [7] and in [10] was “inactive” throughout.

`CCN(CC)CCOc1ccc(C(=C(Cl)c2ccccc2)c2ccccc2)cc1`: the max response in [1] is -5.74%; in assay [3], -8.22%; in assay [5], 2.62%. Also, the call in assay [2], in [4] and in assay [11] was inactive. Further, the Potency entry in assay [6], in assay [7], in [8], in assay [9], in assay [10] and in [12] was “inactive” each time.

`NC1=N[C@@]2(c3cc(NC(=O)c4ccc(F)cn4)ccc3F)COC[C@@H]2CS1`: the compound was called inactive in assay [1]. Moreover, the max response is -6.98% in assay [2], -6.87% in [3], 8.68% in assay [4] and 4.73% in assay [5]. In addition, the Potency result in assay [6], in [7] and in [9] was “inactive” each time. The Potency in [8] was 10.5 µM (active).

In the case of `CO[C@H]1C(=O)[C@]2(C)[C@@H](OC)C[C@H]3OC[C@@]3(OC(C)=O)[C@H]2[C@H](OC(=O)c2ccccc2)[C@]2(O)C[C@H](OC(=O)[C@H](O)[C@@H](NC(=O)OC(C)(C)C)c3ccccc3)C(C)=C1C2(C)C`, the max response in [1] was -47%; in assay [2], -66.4%; in [3], -71.6%; in assay [5], -69.8%. Also, the Potency in assay [4] was 0.8 nM (active). In addition, the Potency result in assay [6], in assay [8], in [9], in assay [10] and in assay [12] was “inactive” each time.

On to `COc1cc(N2CCC(N3CCN(C)CC3)CC2)ccc1Nc1ncc(Cl)c(Nc2ccccc2S(=O)(=O)C(C)C)n1`, for which the Potency in assay [1] is 1.46 µM (active); in assay [2], 1.16 µM (active); in assay [3], 3.66 µM (active); in [4] it was 920 nM (active); in assay [5] it was 1.64 µM (active); in [7] it was 5.9 µM (active). In addition, in [13], the Potency was 7.94 µM (active). Also, the Potency result in [9] and in [10] was “inactive” each time.

As for `O=C(Nc1cc(Cl)cc2c1[nH]c1cnccc12)c1cccnc1`, the max response in assay [1] was -0.841%; in assay [2] it was 3.08%; in assay [3], -0.0712%; in assay [4], -1.81%; in assay [5], 2.41%. The Potency result in assay [6], in assay [7], in assay [8], in assay [9], in [10] and in assay [12] was “inactive” in each case.

On to `OC[C@H]1O[C@@H](Oc2cc(O)cc(C=Cc3ccc(O)cc3)c2)[C@H](O)[C@@H](O)[C@H]1O`, for which the outcome in assay [1] and in assay [4] was inactive. Besides, the max response in assay [2] is -2.18%; in [3] it was -6.02%; in assay [5] it was 2.83%. Besides, the Potency entry in [6], in [7], in assay [8], in [9], in assay [10] and in assay [12] was “inactive” each time.

Turning to `O=C(CCCCCCC(=O)Nc1ccccc1)NO`, the Potency in [1] was 8.41 µM (active) and 10.3 µM (active) and 11.8 µM (active); in assay [2] it was 5.96 µM (active) and 8.33 µM (active); in [3], 7.5 µM (active) and 9.2 µM (active); in assay [4], 7.31 µM (active) and 5.8 µM (active) and 9.35 µM (active); in assay [5], 10.6 µM (active) and 18.7 µM (active); in assay [6], 6.68 µM (active). Moreover, the Potency in assay [7] was 20.9 µM (active); in [8], 2.99 µM (active) and 5.9 µM (active); in assay [9], 1.88 µM (active) and 3.32 µM (active); in assay [10], 14.8 µM (active); in assay [14], 6.31 µM (active) and 14.1 µM (active).

Consider `CN(C)c1cc(NC(=O)CNC(C)(C)C)c(O)c2c1C[C@@H]1C[C@H]3[C@H](N(C)C)C(=O)C(C(N)=O)=C(O)[C@@]3(O)C(=O)C1=C2O`, for which the max response was -28.8% in assay [1]; 4.51% in assay [2]; 1.33% in assay [3]; -10.5% in assay [4]; -1.41% in assay [5]. For the same compound, the Potency entry in assay [6], in assay [8], in assay [9], in assay [10], in [12] and in assay [14] was “inactive” in each case. Besides, the Potency result in [15] and in assay [13] was “inactive” in each case.

As to `C[N+](C)(C)CCCCCC[N+](C)(C)C`, the Potency result in assay [16], in [17], in assay [18], in assay [6], in assay [7] and in assay [8] was “inactive” in each case. Also, the Potency result in assay [9], in assay [10], in assay [12], in assay [14], in assay [15] and in assay [13] was “inactive” in each case. In addition, the max response in assay [1] is -5.15%; in assay [3], 2.98%; in assay [4] it was 21.4%. Further, the result in [2], in [5], in assay [11] and in assay [19] was inactive.

Turning to `OC[C@H]1O[C@@H](n2cnc3c2NC=NC[C@@H]3O)C[C@H]1O`, the max response in [1] is 2.48%; in assay [3], 1.63%; in [4], -3.46%. Besides, the result in assay [2], in assay [5], in [11] and in [19] was inactive. Moreover, the Potency entry in assay [6], in assay [7], in assay [8], in assay [9], in assay [10] and in assay [12] was “inactive” throughout.

`CC(C)(Cc1ccc2ccccc2c1)NC[C@@H](O)COc1cccc(Cl)c1C#N`: the compound was classed as inactive in assay [1]. In addition, the max response in [2] was -1.92%; in assay [3] it was -22.6%; in assay [4], 2.48%; in [5], -24.7%. Also, the Potency result in assay [6], in assay [7], in assay [8] and in assay [10] was “inactive” in each case.
